# Data reported in PubChem BioAssay (NCI).
# The panel holds about 79,000 compounds, 15% with a hit somewhere; the sample as a whole holds those more often. Unmarked numbers belong to inactive results. Activity calls are given as the source filed them. Rule as the data show it: active = growth inhibition above about 70%; inactive = the rest.
# What was measured:
# [1] = NCI Yeast Anticancer Drug Screen. Data for the mec2-1 strain (AID 157); conditions: S. cerevisiae mec2-1 strain, hits give high values
# In short: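 Growth inhibition is read against vehicle-treated controls after compound exposure of the mec2-1 yeast strain, which is defective in DNA damage repair or cell cycle control.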
# [2] = NCI Yeast Anticancer Drug Screen. Data for the rad14 strain (AID 159);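 also: 0% = growth of vehicle-treated control cultures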; conditions: S. cerevisiae rad14 strain growth inhibition, hits give high values
# In short: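 Inhibition of growth is reported for a repair-deficient yeast mutant following compound treatment, calculated relative to cultures that received vehicle.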
# [3] = NCI Yeast Anticancer Drug Screen. Data for the sgs1 mgt1 strain (AID 161);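 also: 0% = growth of cultures given vehicle only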; conditions: S. cerevisiae sgs1 mgt1 strain, hits give high values
# In short: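 Growth of a repair-deficient yeast mutant was monitored after compound treatment and expressed as inhibition relative to vehicle-treated cultures.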
# [4] = NCI Yeast Anticancer Drug Screen. Data for the CLN2oe strain (AID 163);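 also: 0% = growth of vehicle-only control cultures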; conditions: S. cerevisiae CLN2oe strain, hits give high values
# In short: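 Compound-treated yeast; growth vs vehicle ctrl = % inhibition. Genetically altered strain (cell-cycle control).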
# [5] = NCI Yeast Anticancer Drug Screen. Data for the cln2 rad14 strain (AID 165);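 also: 0% = growth equal to vehicle treated cultures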; conditions: S. cerevisiae cln2 rad14 strain, hits give high values
# In short: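 Growth inhibition, relative to vehicle-treated controls, is the read-out. The test organism is a yeast strain with defined genetic alterations, cln2 rad14.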
# [6] = NCI Yeast Anticancer Drug Screen. Data for the bub3 strain (AID 167); conditions: S. cerevisiae bub3 mutant strain, hits give high values
# In short: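 Mutant yeast screening strain plus compound; vehicle-treated cultures serve as the 0% inhibition reference.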
# [7] = NCI Yeast Anticancer Drug Screen. Data for the wt2 strain (AID 169); conditions: S. cerevisiae wt2 strain growth inhibition, hits give high values
# In short: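 Compound exposure of yeast; growth compared with vehicle controls; inhibition reported.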
# [8] = NCI Yeast Anticancer Drug Screen. Data for the mlh1 strain (AID 171);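 also: 0% = growth of vehicle-treated control cultures of the same strain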; conditions: S. cerevisiae mlh1 strain growth inhibition, hits give high values
# In short: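 Compounds are applied to a genetically altered yeast strain, and its growth is compared with that of vehicle-treated cultures to give percent inhibition.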
# [9] = NCI Yeast Anticancer Drug Screen. Data for the sgs1 strain (AID 173);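 also: 0% = growth of vehicle-only control cultures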; conditions: S. cerevisiae sgs1 mutant, hits give high values
# In short: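 Compounds applied to genetically altered yeast; growth compared with vehicle-treated cultures to give % inhibition.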
# [10] = NCI Yeast Anticancer Drug Screen. Data for the mlh1 rad18 strain (AID 175); conditions: S. cerevisiae mlh1 rad18 strain growth inhibition, hits give high values
# In short: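 Cells of a genetically altered yeast strain, deficient in DNA damage repair, were treated with compound. Their growth was then compared with that of vehicle-treated cultures to give inhibition.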
# [11] = NCI Yeast Anticancer Drug Screen. Data for the rad52 strain (AID 147);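 also: 0% = growth of vehicle-treated control cultures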; conditions: S. cerevisiae rad52 mutant growth inhibition, hits give high values
# In short: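 DNA repair-defective yeast; compound exposure; growth scored against vehicle controls.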
# [12] = NCI Yeast Anticancer Drug Screen. Data for the wt1 strain (AID 149);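 also: 0% = growth of vehicle-treated wt1 cultures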; conditions: S. cerevisiae wt1 strain (SPY 50644) growth inhibition, hits give high values
# In short: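 Each compound is tested on wt1 yeast and the loss of growth versus vehicle gives the inhibition value.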
# [13] = NCI Yeast Anticancer Drug Screen. Data for the rad50EPP+ strain (AID 151);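 also: 0% = growth of vehicle-treated control cultures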; conditions: S. cerevisiae rad50 mutant strain, hits give high values
# In short: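 rad50EPP+ yeast treated with test compounds. Readout: growth vs vehicle control.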
# [14] = NCI Yeast Anticancer Drug Screen. Data for the mgt1 strain (AID 153); conditions: S. cerevisiae mgt1 mutant growth inhibition, hits give high values
# In short: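 Growth inhibition relative to vehicle controls was scored for the mgt1 yeast strain after compound exposure.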
# [15] = NCI Yeast Anticancer Drug Screen. Data for the rad50 strain (AID 155);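 also: 0% = growth of vehicle-only cultures of the same strain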; conditions: S. cerevisiae rad50 strain growth inhibition, hits give high values
# In short: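 Vehicle-treated cultures provide the reference for the growth inhibition reported for compound-exposed, repair-deficient yeast.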
# [16] = at 5.0 µM (retest, dose inferred, filed as 0.5)
# [17] = at 50.0 µM (retest, dose inferred, filed as 5.0)
compound,measurement,setting,value
O=[N+]([O-])c1cc2no[n+]([O-])c2cc1N1CCCCC1,growth inhibition,[1]; [16],41%
same,growth inhibition,[1]; at 11.0 µM,98% (active)
same,growth inhibition,[1]; at 33.0 µM,98% (active)
same,growth inhibition,[1]; [17],93% (active)
same,growth inhibition,[1]; at 50.0 µM,92.8% (active)
same,growth inhibition,[1]; at 100.0 µM,97% (active)
same,growth inhibition,[2]; at 1.2 µM,-8%
same,growth inhibition,[2]; at 3.7 µM,56%
same,growth inhibition,[2]; at 11.0 µM,99% (active)
same,growth inhibition,[2]; at 33.0 µM,99% (active)
same,growth inhibition,[2]; at 100.0 µM,98% (active)
same,growth inhibition,[3]; [16],1%
same,growth inhibition,[3]; [17],-4%
same,growth inhibition,[3]; at 50.0 µM,92.4% (active)
same,growth inhibition,[4]; at 1.2 µM,27%
same,growth inhibition,[4]; at 3.7 µM,60%
same,growth inhibition,[4]; at 11.0 µM,96% (active)
same,growth inhibition,[4]; at 33.0 µM,97% (active)
same,growth inhibition,[4]; at 100.0 µM,97% (active)
same,growth inhibition,[5]; [16],0%
same,growth inhibition,[5]; [17],-46%
same,growth inhibition,[5]; at 50.0 µM,90.7% (active)
same,growth inhibition,[6]; at 1.2 µM,-24%
same,growth inhibition,[6]; at 3.7 µM,-8%
same,growth inhibition,[6]; [16],-2%
same,growth inhibition,[6]; at 11.0 µM,71% (active)
same,growth inhibition,[6]; at 33.0 µM,96% (active)
same,growth inhibition,[6]; [17],-16%
same,growth inhibition,[6]; at 50.0 µM,91.3% (active)
same,growth inhibition,[6]; at 100.0 µM,96% (active)
same,growth inhibition,[7]; at 1.2 µM,0%
same,growth inhibition,[7]; at 3.7 µM,74% (active)
same,growth inhibition,[7]; at 11.0 µM,99% (active)
same,growth inhibition,[7]; at 33.0 µM,99% (active)
same,growth inhibition,[7]; at 100.0 µM,98% (active)
same,growth inhibition,[8]; at 1.2 µM,24%
same,growth inhibition,[8]; at 3.7 µM,68%
same,growth inhibition,[8]; at 11.0 µM,98% (active)
same,growth inhibition,[8]; at 33.0 µM,99% (active)
same,growth inhibition,[8]; at 100.0 µM,100% (active)
same,growth inhibition,[9]; at 1.2 µM,51%
same,growth inhibition,[9]; at 3.7 µM,72% (active)
same,growth inhibition,[9]; at 11.0 µM,98% (active)
same,growth inhibition,[9]; at 33.0 µM,99% (active)
same,growth inhibition,[9]; at 100.0 µM,98% (active)
same,growth inhibition,[10]; [16],51%
same,growth inhibition,[10]; [17],89% (active)
same,growth inhibition,[10]; at 50.0 µM,91.5% (active)
COc1cc2c(c(OC)c1OC)-c1c(cc3c(c1OC)OCO3)CC(C)C(C)(O)C2OC(=O)c1ccccc1 (stereo unspecified),growth inhibition,[11]; at 1.2 µM,-26%
same,growth inhibition,[11]; at 3.7 µM,-15%
same,growth inhibition,[11]; at 11.0 µM,-25%
same,growth inhibition,[11]; at 33.0 µM,-22%
same,growth inhibition,[11]; at 100.0 µM,47%
same,growth inhibition,[12]; at 1.2 µM,-16%
same,growth inhibition,[12]; at 3.7 µM,-26%
same,growth inhibition,[12]; at 11.0 µM,-10%
same,growth inhibition,[12]; at 33.0 µM,7%
same,growth inhibition,[12]; at 100.0 µM,3%
same,growth inhibition,[13]; at 1.2 µM,-2%
same,growth inhibition,[13]; at 3.7 µM,-19%
same,growth inhibition,[13]; at 11.0 µM,-26%
same,growth inhibition,[13]; at 33.0 µM,-21%
same,growth inhibition,[13]; at 100.0 µM,5%
same,growth inhibition,[14]; at 1.2 µM,-5%
same,growth inhibition,[14]; at 3.7 µM,-9%
same,growth inhibition,[14]; at 11.0 µM,-14%
same,growth inhibition,[14]; at 33.0 µM,-17%
same,growth inhibition,[14]; at 100.0 µM,70% (active)
same,growth inhibition,[15]; at 1.2 µM,-53%
same,growth inhibition,[15]; at 3.7 µM,-18%
same,growth inhibition,[15]; [16],-3%
same,growth inhibition,[15]; at 11.0 µM,-25%
same,growth inhibition,[15]; at 33.0 µM,-17%
same,growth inhibition,[15]; [17],40%
same,growth inhibition,[15]; at 50.0 µM,71.2% (active)
same,growth inhibition,[15]; at 100.0 µM,50%
same,growth inhibition,[1]; at 1.2 µM,-2%
same,growth inhibition,[1]; at 3.7 µM,12%
same,growth inhibition,[1]; [16],-8%
same,growth inhibition,[1]; at 11.0 µM,16%
same,growth inhibition,[1]; at 33.0 µM,12%
same,growth inhibition,[1]; [17],13%
same,growth inhibition,[1]; at 50.0 µM,55.5%
same,growth inhibition,[1]; at 100.0 µM,34%
same,growth inhibition,[2]; at 1.2 µM,9%
same,growth inhibition,[2]; at 3.7 µM,1%
same,growth inhibition,[2]; at 11.0 µM,-5%
same,growth inhibition,[2]; at 33.0 µM,-4%
same,growth inhibition,[2]; at 100.0 µM,33%
same,growth inhibition,[3]; [16],19%
same,growth inhibition,[3]; [17],68%
same,growth inhibition,[3]; at 50.0 µM,85.4% (active)
same,growth inhibition,[4]; at 1.2 µM,27%
same,growth inhibition,[4]; at 3.7 µM,17%
same,growth inhibition,[4]; at 11.0 µM,16%
same,growth inhibition,[4]; at 33.0 µM,20%
same,growth inhibition,[4]; at 100.0 µM,45%
same,growth inhibition,[5]; [16],10%
same,growth inhibition,[5]; [17],68%
same,growth inhibition,[5]; at 50.0 µM,50.2%
same,growth inhibition,[6]; at 1.2 µM,-8%
same,growth inhibition,[6]; at 3.7 µM,11%
same,growth inhibition,[6]; [16],-2%
same,growth inhibition,[6]; at 11.0 µM,10%
same,growth inhibition,[6]; at 33.0 µM,22%
same,growth inhibition,[6]; [17],49%
same,growth inhibition,[6]; at 50.0 µM,72.2% (active)
same,growth inhibition,[6]; at 100.0 µM,36%
same,growth inhibition,[7]; at 1.2 µM,-26%
same,growth inhibition,[7]; at 3.7 µM,-28%
same,growth inhibition,[7]; at 11.0 µM,-29%
same,growth inhibition,[7]; at 33.0 µM,33%
same,growth inhibition,[7]; at 100.0 µM,93% (active)
same,growth inhibition,[8]; at 1.2 µM,-13%
same,growth inhibition,[8]; at 3.7 µM,-6%
same,growth inhibition,[8]; at 11.0 µM,-13%
same,growth inhibition,[8]; at 33.0 µM,-9%
same,growth inhibition,[8]; at 100.0 µM,56%
same,growth inhibition,[9]; at 1.2 µM,-1%
same,growth inhibition,[9]; at 3.7 µM,-9%
same,growth inhibition,[9]; at 11.0 µM,9%
same,growth inhibition,[9]; at 33.0 µM,-6%
same,growth inhibition,[9]; at 100.0 µM,69%
same,growth inhibition,[10]; [16],3%
same,growth inhibition,[10]; [17],47%
same,growth inhibition,[10]; at 50.0 µM,87.8% (active)
